Hit rate of the full screen: of about 2,400 compounds, about 950 (40%) were called active.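 The calls were made as follows: active = thallium flux ratio, averaged over three wells, more than 5 SD below the buffer control mean; inactive = the rest.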 Many of the other results were omitted from the sample, so actives are more common in it than they were.
assay: thallium flux inhibition in non-induced cells, primary screen, counter-screen for KCNK3 inhibitor project, cell-based, non-induced KCNK3 line, FluxOR thallium, triplicate (AID 651747); conditions: non-induced KCNK3 parental cells, at 10 µM; stronger effect = lower value;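 also: host cells are CHO cells without KCNK3 induction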;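 as to thallium flux ratio (lower = more inhibition): ratio is peak minus trough fluorescence over baseline then normalized to buffer controls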

Row | SMILES | thallium flux ratio (lower = more inhibition)
1 | CCCCCCN=C(CC)c1c(O)n(CCCC)c(=O)[nH]c1=O | 0.126 (active)
2 | CCOC(=O)C1SC2(C(F)(F)C(F)F)CC1(O)c1c(c(OC)c3occc3c1OC)O2 (stereo not drawn) | 0.16 (active)
3 | COc1ccccc1C1=NCc2nnc(CSC)n2-c2ccc(Cl)cc21 | inactive
